Results on 31 compounds are retold here after PubChem BioAssay (Tox21).

Experiment [1] can be described thus: qHTS assay to identify small molecule antagonists of the estrogen related receptor (ERR) signaling pathway - cell viability counter screen (AID 1224818). Also: series mostly up to about 46 µM. An outline of the steps:
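Viability of ERR cells, CellTiter-Fluor fluorescence; 17.5 h compound exposure at 37 C, DMSO vehicle; 30 min reagent incubation at 37 C/5% CO2.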

Experiment [2] is described as follows: qHTS assay to identify small molecule antagonists of the estrogen related receptor (ERR) signaling pathway (AID 1224819; also: nearly all actives have a fitted effect of over 50% in size; also: potency is read from the fitted curve at half-maximal effect). In a few lines: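 Seed ERR cells 2,000/well; rest 6 h at 37 C/5% CO2; pin compounds in DMSO; incubate 18 h at 37 C; add One-Glo; wait 30 min at room temperature; measure luminescence.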
For orientation: In qHTS, concentration-response curves come from the screen itself.

The test system of experiment [3] is estrogen-related receptor alpha (ERRalpha) with PGC-1alpha coactivator, human. Kind of experiment: qHTS assay to identify small molecule antagonists of the estrogen related receptor signaling pathway with the pleiotropic PPARgamma coactivator (PGC) (AID 1224821; calls by dose curve; also: nearly all actives have a fitted effect of over 50% in size; also: potency is read from the fitted curve at half-maximal effect). In a few lines: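 Luminescence from One-Glo luciferase reagent (30 min, room temperature) measured after 18 h compound treatment at 37 °C. Cells carry the PGC/ERR reporter and were seeded 6 h prior to dosing.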

A short description of experiment [4]: qHTS assay to identify small molecule antagonists of the estrogen related receptor signaling pathway with the pleiotropic PPARgamma coactivator (PGC) cell viability counter screen (AID 1224822; also: potency is read from the fitted curve at half-maximal effect). In a few lines:
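17.5 h compound treatment of PGC/ERR cells at 37 C; readout CellTiter-Fluor fluorescence; run alongside the PGC/ERR antagonist screen to flag cytotoxic compounds.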

Experiment [5] in a line: qHTS assay to identify small molecule agonists of the estrogen related receptor signaling pathway with the pleiotropic PPARgamma coactivator (PGC) (AID 1224823). Also: potency is read from the fitted curve at half-maximal effect. In a few lines:
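Luminescence from One-Glo reagent (30 min, room temperature) was read after 18 h compound treatment at 37 C of PGC/ERR cells plated 6 h beforehand; compounds delivered in DMSO by pin tool.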

Experiment [6] is described as follows: qHTS assay to identify small molecule agonists of the estrogen related receptor (ERR) signaling pathway (AID 1224820). Also: potency is read from the fitted curve at half-maximal effect. In a few lines: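 After 6 h plating (2,000 cells/well) and 18 h compound treatment at 37 C, ERR cells were lysed with One-Glo and luminescence read after 30 min at room temperature.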

Results filed as inconclusive are left out. Calls of active or inactive are those of the source. Unless noted, calls follow the shape of the dose curve; as a rule, active = well fitted curve in the direction sought with a large enough effect in the repeat runs; inconclusive = weak or mixed curves; inactive = no such curve, though single readings can be large; an effect the other way counts as inactive or inconclusive.

`C[C@H](NC(=O)/C(C#N)=C/c1ccc(O)c(O)c1)c1ccccc1`: the Potency entry in experiment [1], in experiment [2], in experiment [3], in experiment [4] and in experiment [5] was “inactive” in each case.
Consider `Cc1cccc(C)c1OCC(N)C(C)C` (stereo unspecified), for which the Potency entry in experiment [1], in experiment [2], in experiment [3], in experiment [4] and in experiment [5] was “inactive” in each case.
`CSc1nc(N)c2ncn([C@@H]3O[C@H](COP(=O)(O)OP(=O)(O)O)C(O)[C@H]3O)c2n1` (stereo partly specified): the Potency result in experiment [1], in experiment [2], in experiment [3], in experiment [4] and in experiment [5] was “inactive” each time.
Consider `COc1ccc(Br)cc1S(=O)(=O)NC(=O)/C=C/c1ccccc1Cc1ccc2ccccc2c1`, for which the Potency result in experiment [1], in experiment [2], in experiment [3], in experiment [4] and in experiment [5] was “inactive” throughout.
For `Cc1cc2c(cc1Cl)N(C(=O)Nc1ccc(Oc3cccnc3C)nc1)CC2`, the Potency is 5.11 µM (active) in experiment [2] and 12.8 µM (active) in experiment [3]. The Potency entry in experiment [6] and in experiment [5] was “inactive” throughout.
As to `Cc1ccc(S(=O)(=O)N[C@@H](Cc2ccccc2)C(=O)CCl)cc1`, the Potency entry in experiment [2], in experiment [6] and in experiment [5] was “inactive” throughout.
Regarding `CN(C)c1cc2c(Nc3ccc4c(cnn4Cc4ccccc4)c3)ncnc2cn1`, the Potency in experiment [2] was 13.3 µM (active). The Potency result in experiment [6] and in experiment [5] was “inactive” each time.
On to `Fc1ccc(C(OCCCc2cnc[nH]2)c2ccc(F)cc2)cc1`, for which the Potency was 13.9 µM (active) in experiment [2] and 10.2 µM (active) in experiment [3]. Further, the Potency result in experiment [6] and in experiment [5] was “inactive” throughout.
Regarding `Nc1ncnc2c1c(-c1ccc(Oc3ccccc3)cc1)cn2C1CCCC1`, in experiment [2], the Potency was 11.9 µM (active). For the same compound, the Potency result in experiment [6], in experiment [3] and in experiment [5] was “inactive” throughout.
In the case of `CN(C)c1ccc(/C=C2\C(=O)Nc3ccccc32)cc1`, the Potency result in experiment [2] and in experiment [3] was “inactive” in each case. Besides, the Potency was 3.35 µM (active) in experiment [6] and 3.1 µM (active) in experiment [5].
`OCC1O[C@H]([S-])C(O)[C@@H](O)[C@@H]1O.[Au+]` (stereo partly specified): the Potency in experiment [2] was 22 µM (active); in experiment [3] it was 5.11 µM (active); in experiment [4] it was 9.08 µM (active). In addition, the Potency entry in experiment [6] and in experiment [5] was “inactive” throughout.
Take `COc1ccc(/C=C2\COc3ccc(C)cc3C2=O)cc1O`: the Potency result in experiment [2] and in experiment [3] was “inactive” each time.
With `CC(C)(C)c1ccc(S(=O)(=O)/C=C/C#N)cc1`, the Potency entry in experiment [2], in experiment [6] and in experiment [5] was “inactive” in each case.
As to `O=C(NOCC1CC1)c1cc(Br)c(F)c(F)c1Nc1ccc(I)cc1Cl`, the Potency in experiment [2] was 2.98 µM (active). Also, the Potency result in experiment [6] and in experiment [5] was “inactive” each time.
With `O=C(O)c1cc([N+](=O)[O-])ccc1NCCCc1ccccc1`, the Potency entry in experiment [2], in experiment [6], in experiment [3] and in experiment [5] was “inactive” throughout.
For `O=C(c1ccc(Cl)cc1)N1CCN(c2ccc([N+](=O)[O-])c3ncccc23)CC1`, in experiment [2], the Potency is 7.5 µM (active). Moreover, the Potency entry in experiment [6] and in experiment [5] was “inactive” each time.
`Cc1cccc(-c2[nH]c(C(C)(C)C)nc2-c2ccc3nccnc3c2)n1`: the Potency was 10.2 µM (active) in experiment [2], 6.94 µM (active) in experiment [3] and 8.1 µM (active) in experiment [4]. The Potency entry in experiment [6] and in experiment [5] was “inactive” each time.
With `Nc1ccc2c3c(cccc13)C(=O)NC2=O`, the Potency result in experiment [2], in experiment [6], in experiment [3] and in experiment [5] was “inactive” throughout.
Turning to `NC[C@@H]1O[C@H](C23CC4CC(CC(C4)C2)C3)Cc2c1ccc(O)c2O`, the Potency in experiment [2] was 22.8 µM (active). The Potency entry in experiment [6], in experiment [3] and in experiment [5] was “inactive” throughout.
On to `CCCC(=O)NCCc1c2n(c3ccc(OC)cc13)CCCc1ccccc1-2`, for which the Potency in experiment [2] was 20.3 µM (active). Moreover, the Potency entry in experiment [6] and in experiment [5] was “inactive” in each case.
As for `O=C1NCc2c1c1c3ccccc3[nH]c1c1[nH]c3ccccc3c21`, the Potency in experiment [2] is 2.76 µM (active). The Potency result in experiment [6], in experiment [3] and in experiment [5] was “inactive” in each case.
Regarding `O=Nc1c(-c2c(O)[nH]c3ccccc23)[nH]c2ccccc12`, the Potency entry in experiment [2] and in experiment [3] was “inactive” in each case. Besides, the Potency in experiment [6] was 2.87 µM (active); in experiment [4], 13.9 µM (active).
As for `O=C1c2ccccc2C(=O)c2c(NCCc3ccc(O)cc3)ccc(NCCc3ccc(O)cc3)c21`, the Potency was 18.1 µM (active) in experiment [2] and 11.9 µM (active) in experiment [4]. Further, the Potency result in experiment [6], in experiment [3] and in experiment [5] was “inactive” each time.
Take `Cc1ccc(S(=O)(=O)/C=C/C#N)cc1`: the Potency result in experiment [2] and in experiment [3] was “inactive” each time. The Potency is 17.4 µM (active) in experiment [6] and 15.5 µM (active) in experiment [5].
As to `N#C/C(=C\c1ccc(O)c(O)c1)C(=O)Nc1ccccc1`, the Potency entry in experiment [2] and in experiment [3] was “inactive” in each case.
In the case of `O=C(/C=C/c1ccc(O)c(O)c1)OCCc1ccccc1`, the Potency entry in experiment [2], in experiment [6], in experiment [3] and in experiment [4] was “inactive” in each case. Further, the Potency in experiment [5] is 14.4 µM (active).
Take `COc1ccc(C(=O)/C(Cc2cc(OC)c(OC)c(OC)c2)=C(\C(=O)O)c2ccc3c(c2)OCO3)cc1`: the Potency was 10.2 µM (active) in experiment [2] and 18.8 µM (active) in experiment [4]. Further, the Potency entry in experiment [5] is “inactive”.
`COC1=C(OC)C(=O)c2ccccc2C1=O`: the Potency in experiment [2] was 11 µM (active). Besides, the Potency result in experiment [6] and in experiment [5] was “inactive” in each case.
On to `O=C1c2ccccc2-c2n[nH]c3cccc1c23`, for which the Potency in experiment [2] is 26.6 µM (active). Besides, the Potency entry in experiment [6], in experiment [3] and in experiment [5] was “inactive” throughout.
As to `CCCCC[C@H](CC(=O)NO)C(=O)N[C@H](C(=O)N1CCC[C@H]1CO)C(C)C`, the Potency in experiment [2] is 5.11 µM (active); in experiment [3] it was 10.2 µM (active). The Potency entry in experiment [6] and in experiment [5] was “inactive” each time.
For the compound `CC[C@@H](C)[C@H]1O[C@]2(CC[C@@H]1C)C[C@@H]1C[C@@H](C/C=C(\C)[C@@H](O[C@H]3C[C@H](OC)[C@@H](O[C@H]4C[C@H](OC)[C@@H](O)[C@H](C)O4)[C@H](C)O3)[C@@H](C)/C=C/C=C3\CO[C@@H]4[C@H](O)C(C)=C[C@@H](C(=O)O1)[C@]34O)O2`, the Potency in experiment [2] was 12.3 µM (active); in experiment [3], 16.8 µM (active); in experiment [4], 23.7 µM (active). The Potency entry in experiment [6] and in experiment [5] was “inactive” in each case.
